In PubChem BioAssay:
Results filed as inconclusive are left out. Calls of active or inactive are those of the source.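 The calls were made as follows, unless noted: active = GFP response below 50% of the DMSO control; inconclusive = fewer than 70 events counted for a yeast strain; inactive = the rest.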

Legend:
[1] = rapamycin-like changes in RPL19A-GFP expression – cell-based, S. cerevisiae, multiplex flow cytometry, primary screen (AID 1862; in the data active = percent of DMSO control GFP below about 86%;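 also: lower values mimic rapamycin by blocking the RPL19A rise seen in DMSO cells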); details: S. cerevisiae RPL19A-GFP strain, flow cytometry fluorescence, 3 h; at 10 µM; stronger effect = lower value
[2] = TOR pathway GLN3 branch reporter MEP2-GFP changes – S. cerevisiae, multiplex flow cytometry, primary screen (AID 1867;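 active = GFP response, as percent of the DMSO control, above the screen-wide mean plus 3 SD, about 139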;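 also: median GFP channel fluorescence of barcode-gated MEP2-GFP cells measured by flow cytometry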); details: S. cerevisiae MEP2-GFP strain, 3 h, at 10 µM, stronger effect = higher value, 100% means same as DMSO wells
[3] = TOR pathway RTG branch CIT2 reporter changes – S. cerevisiae, GFP fusion, multiplex flow cytometry, primary screen (AID 1870;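 active = percent response above a set limit, the screen-wide mean plus 3 SD, cut at about 130% in these data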;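 also: barcoded CIT2-GFP strain pooled with four other GFP strains with rapamycin as positive control; median GFP fluorescence per well over plate mean of DMSO wells so 100% = DMSO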); details: S. cerevisiae CIT2-GFP expression, 3 h, at 10 µM, stronger effect = higher value
[4] = TOR pathway LAP4-GFP level changes – S. cerevisiae, multiplex flow cytometry, primary screen (AID 1873;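 active = GFP signal, as percent of the solvent control, above the screen mean plus 3 SD, about 149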); details: S. cerevisiae LAP4-GFP expression, 3 h, at 10 µM, stronger effect = higher value
[5] = yeast AGP1-GFP level changes, GLN3 branch – cell-based, multiplex flow cytometry, S. cerevisiae, primary screen (AID 1887;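 active = GFP signal above the screen-wide mean plus 3 SD, that is over about 124.5% of the solvent control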;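 also: AGP1-GFP fusion strain of S. cerevisiae within a five-strain barcoded multiplex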); details: 3 h, at 10 µM, stronger effect = higher value
[6] = hit retest on RPL19A-GFP reporter strain – cell-based, S. cerevisiae, flow cytometry, cherry picks, mother/daughter gates, confirmation (AID 2270); details: 3 h, at 10 µM, stronger effect = lower value, 100 = same GFP as DMSO wells
[7] = yeast TOR pathway reporter LAP4-GFP change – cell-based, cherry picks, flow cytometry, mother/daughter gates, confirmation (AID 2271;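 active = GFP response above 150% of the DMSO control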;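 also: ratio of sample to DMSO plate mean so 100% equals DMSO level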); details: S. cerevisiae LAP4-GFP strain, 3 h, at 10 µM, stronger effect = higher value, 100 means same as DMSO control
[8] = TOR pathway reporter MEP2-GFP, retest of hits – S. cerevisiae, flow cytometry GFP, cherry picks, confirmation (AID 2272;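 active = GFP response above 150% of the DMSO control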;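 also: ratio of well signal to plate DMSO mean so 100% equals DMSO level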); details: S. cerevisiae MEP2-GFP strain, 3 h, at 10 µM, stronger effect = higher value
[9] = TOR pathway CIT2 reporter hit retest – S. cerevisiae, GFP fusion, cherry picks, mother/daughter gates, confirmation (AID 2274;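 active = GFP response above 150% of the DMSO level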); details: S. cerevisiae CIT2-GFP strain, flow cytometry, 3 h, at 10 µM, stronger effect = higher value
[10] = reduced mouse 2C T cell binding to pMHC/ICAM-1 vesicles – MLPCN validation set, flow cytometry, LFA-1/ICAM-1 modulator project, pilot screen (AID 2523;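 active = response below a set limit, under 55% cells CD8-positive and vesicle-bound, and CD8 cells' 90th-percentile brightness under 279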;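 as to vesicle binding response: mean PE anti-B7-1 fluorescence of CD8+ cells relative to row control; 100% = QL9-loaded vesicles with DMSO vehicle in the same plate row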); details: 2C mouse CD8+ T cells, at 7 µM, stronger effect = lower value; double positive events: measured here: CD8+/vesicle+ event percentage
[11] = target: Integrin beta-1 (Homo sapiens) + Integrin alpha-4 (Homo sapiens) (UniProt P13612+P05556); assay: alpha4beta1 integrin LIBS antibody binding reduction – U937 cells, HUTS-21 mAb, flow cytometry, validation set, VLA-4 allosteric modulator project, pilot screen (AID 2674;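 active = inhibition above 50%, about 3 SD of the validation set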;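 also: antibody binding induced by the VLA-4 ligand LDV present at three times its Kd; 0% = LDV ligand with antibody and no compound and 100% = antibody without LDV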); details: HUTS-21 LIBS mAb binding, at 6.7 µM, stronger effect = higher value, binding induced by LDV ligand
Chain of Integrin beta-1 (Homo sapiens) + Integrin alpha-4 (Homo sapiens) (P05556 whole entry, looked up): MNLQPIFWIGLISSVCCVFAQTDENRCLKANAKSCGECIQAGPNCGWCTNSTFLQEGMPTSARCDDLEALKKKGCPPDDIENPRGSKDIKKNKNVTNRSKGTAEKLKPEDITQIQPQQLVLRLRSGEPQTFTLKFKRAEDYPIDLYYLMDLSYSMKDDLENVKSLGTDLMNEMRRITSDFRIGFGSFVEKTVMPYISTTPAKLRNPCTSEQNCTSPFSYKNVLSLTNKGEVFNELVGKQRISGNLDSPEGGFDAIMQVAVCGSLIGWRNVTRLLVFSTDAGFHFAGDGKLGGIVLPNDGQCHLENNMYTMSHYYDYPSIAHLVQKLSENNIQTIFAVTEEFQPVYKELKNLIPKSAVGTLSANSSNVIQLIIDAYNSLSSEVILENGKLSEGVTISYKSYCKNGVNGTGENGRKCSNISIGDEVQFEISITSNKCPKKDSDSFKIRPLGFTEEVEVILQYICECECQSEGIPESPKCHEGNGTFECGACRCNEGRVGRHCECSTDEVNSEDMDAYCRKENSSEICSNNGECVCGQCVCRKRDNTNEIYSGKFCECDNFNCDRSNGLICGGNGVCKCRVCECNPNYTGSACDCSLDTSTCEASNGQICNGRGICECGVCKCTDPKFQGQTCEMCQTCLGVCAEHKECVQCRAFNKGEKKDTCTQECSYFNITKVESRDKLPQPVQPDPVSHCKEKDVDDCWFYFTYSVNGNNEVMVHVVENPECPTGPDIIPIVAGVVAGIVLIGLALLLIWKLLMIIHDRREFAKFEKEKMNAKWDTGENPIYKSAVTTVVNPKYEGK
Chain of Integrin beta-1 (Homo sapiens) + Integrin alpha-4 (Homo sapiens) (P13612 whole entry, looked up): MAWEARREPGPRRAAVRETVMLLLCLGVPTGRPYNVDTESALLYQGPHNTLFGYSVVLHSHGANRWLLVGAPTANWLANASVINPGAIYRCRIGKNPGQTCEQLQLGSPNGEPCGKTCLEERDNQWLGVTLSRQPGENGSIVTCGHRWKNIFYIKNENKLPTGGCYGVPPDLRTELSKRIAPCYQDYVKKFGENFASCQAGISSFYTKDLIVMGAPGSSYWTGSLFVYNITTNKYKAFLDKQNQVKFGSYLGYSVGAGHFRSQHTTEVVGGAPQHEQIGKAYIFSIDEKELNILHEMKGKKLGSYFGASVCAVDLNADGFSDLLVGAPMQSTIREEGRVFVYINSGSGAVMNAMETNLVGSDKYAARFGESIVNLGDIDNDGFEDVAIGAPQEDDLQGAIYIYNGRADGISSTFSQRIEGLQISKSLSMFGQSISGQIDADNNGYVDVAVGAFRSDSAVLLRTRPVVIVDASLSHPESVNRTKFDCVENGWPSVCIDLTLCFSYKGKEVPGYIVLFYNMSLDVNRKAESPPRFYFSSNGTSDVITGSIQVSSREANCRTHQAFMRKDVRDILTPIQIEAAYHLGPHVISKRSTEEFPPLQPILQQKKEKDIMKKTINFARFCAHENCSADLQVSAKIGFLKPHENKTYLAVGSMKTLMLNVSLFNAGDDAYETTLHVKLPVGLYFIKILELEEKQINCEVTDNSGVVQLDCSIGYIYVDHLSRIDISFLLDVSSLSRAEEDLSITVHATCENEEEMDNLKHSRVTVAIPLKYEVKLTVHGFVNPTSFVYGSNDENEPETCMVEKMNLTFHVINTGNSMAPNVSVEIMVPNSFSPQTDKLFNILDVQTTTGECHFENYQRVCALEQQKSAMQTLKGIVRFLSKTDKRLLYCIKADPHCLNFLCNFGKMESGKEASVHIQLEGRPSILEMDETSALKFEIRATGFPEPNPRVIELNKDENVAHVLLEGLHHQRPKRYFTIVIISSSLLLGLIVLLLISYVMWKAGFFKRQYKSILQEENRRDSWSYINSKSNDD

[12] = calorie-restriction mimetic ROS inhibitors, yeast – validation compound set, pilot screen (AID 2706;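 active = superoxide response below 65% of plate, a cut near 3 SD across the whole screen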;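 also: yeast exposed to compound for one week at 30 degrees C before staining; 100% = mean of all compound wells on the same plate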); details: S. cerevisiae aging, superoxide DHE fluorescence; at 10 µM; stronger effect = lower value
[13] = target: Beta-adrenergic receptor kinase 1 (Homo sapiens) (UniProt P25098); assay: GRK2 binders displacing RNA aptamer, biochemical, validation, human GRK2, bead flow cytometry (AID 488806;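 active = aptamer binding inhibition above 30%, about 3 SD of noise from non-fluorescent compounds; inactive = inhibition at or below 30%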); details: bead-bound GRK2, FAM-aptamer displacement, at 10 µM, stronger effect = higher value
Chain of Beta-adrenergic receptor kinase 1 (Homo sapiens) (P25098 whole entry, looked up): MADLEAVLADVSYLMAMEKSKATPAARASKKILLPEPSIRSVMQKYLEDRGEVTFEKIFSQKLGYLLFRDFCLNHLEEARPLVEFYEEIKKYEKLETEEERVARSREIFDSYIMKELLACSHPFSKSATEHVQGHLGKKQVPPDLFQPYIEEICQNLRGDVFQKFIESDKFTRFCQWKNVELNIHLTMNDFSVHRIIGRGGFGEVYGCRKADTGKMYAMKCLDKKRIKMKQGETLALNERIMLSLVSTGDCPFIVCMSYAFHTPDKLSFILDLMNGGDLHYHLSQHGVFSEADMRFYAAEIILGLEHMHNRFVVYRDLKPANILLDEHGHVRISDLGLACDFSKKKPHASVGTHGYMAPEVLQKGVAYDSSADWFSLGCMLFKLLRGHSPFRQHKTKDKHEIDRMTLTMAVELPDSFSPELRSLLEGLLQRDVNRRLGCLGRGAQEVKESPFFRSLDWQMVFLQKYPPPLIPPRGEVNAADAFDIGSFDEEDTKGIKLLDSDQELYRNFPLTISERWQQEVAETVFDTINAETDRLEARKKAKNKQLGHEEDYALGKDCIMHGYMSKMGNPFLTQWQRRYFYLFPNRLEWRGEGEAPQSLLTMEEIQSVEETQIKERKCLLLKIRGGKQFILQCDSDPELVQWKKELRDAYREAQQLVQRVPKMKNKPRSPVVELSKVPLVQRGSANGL

[14] = target: Beta-2 adrenergic receptor (Homo sapiens) (UniProt P07550); assay: agonist-induced loss of surface beta2AR – cell-based, FAP fluorogen, flow cytometry, validation set, pilot screen (AID 504459;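 active = percent response above 42, roughly 3 SD of non-fluorescent test compounds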;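 also: agonist-driven loss of surface beta2AR via internalization measured by FAP dye flow cytometry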); details: Am2.2-beta2AR cells, at 10 µM, stronger effect = higher value
Chain of Beta-2 adrenergic receptor (Homo sapiens) (P07550 whole entry, looked up): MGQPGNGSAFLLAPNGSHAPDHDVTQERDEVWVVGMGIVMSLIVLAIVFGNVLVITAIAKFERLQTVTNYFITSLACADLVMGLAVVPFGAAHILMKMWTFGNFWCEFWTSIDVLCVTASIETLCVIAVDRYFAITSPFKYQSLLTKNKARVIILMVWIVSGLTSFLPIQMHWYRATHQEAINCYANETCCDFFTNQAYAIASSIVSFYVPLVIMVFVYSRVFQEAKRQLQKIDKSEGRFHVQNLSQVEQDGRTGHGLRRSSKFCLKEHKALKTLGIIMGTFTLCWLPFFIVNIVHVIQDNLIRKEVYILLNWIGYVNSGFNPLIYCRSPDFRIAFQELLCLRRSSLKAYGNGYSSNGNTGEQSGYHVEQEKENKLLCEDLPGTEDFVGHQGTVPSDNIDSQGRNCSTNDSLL

[15] = target: AP-2 complex subunit beta (Homo sapiens) (UniProt P63010); assay: beta-arrestin/AP2 interaction blockers – biochemical, validation set, GST-AP2 beads, flow cytometry, pilot screen (AID 504541;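 active = inhibition above 54%, about 3 SD of non-fluorescent compounds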;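 also: AP2 carries R879A mutation and is captured from E. coli lysate; bead-bound FITC arrestin peptide fluorescence measuring arrestin peptide binding to AP2; 0% = DMSO wells and 100% = excess unlabeled arrestin peptide control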); details: FITC arrestin peptide, at 10 µM, stronger effect = higher value, AP2 beta2 appendage fragment, R879A mutant
Chain of AP-2 complex subunit beta (Homo sapiens) (P63010 whole entry, looked up, the tested form may be a part, one chain of several): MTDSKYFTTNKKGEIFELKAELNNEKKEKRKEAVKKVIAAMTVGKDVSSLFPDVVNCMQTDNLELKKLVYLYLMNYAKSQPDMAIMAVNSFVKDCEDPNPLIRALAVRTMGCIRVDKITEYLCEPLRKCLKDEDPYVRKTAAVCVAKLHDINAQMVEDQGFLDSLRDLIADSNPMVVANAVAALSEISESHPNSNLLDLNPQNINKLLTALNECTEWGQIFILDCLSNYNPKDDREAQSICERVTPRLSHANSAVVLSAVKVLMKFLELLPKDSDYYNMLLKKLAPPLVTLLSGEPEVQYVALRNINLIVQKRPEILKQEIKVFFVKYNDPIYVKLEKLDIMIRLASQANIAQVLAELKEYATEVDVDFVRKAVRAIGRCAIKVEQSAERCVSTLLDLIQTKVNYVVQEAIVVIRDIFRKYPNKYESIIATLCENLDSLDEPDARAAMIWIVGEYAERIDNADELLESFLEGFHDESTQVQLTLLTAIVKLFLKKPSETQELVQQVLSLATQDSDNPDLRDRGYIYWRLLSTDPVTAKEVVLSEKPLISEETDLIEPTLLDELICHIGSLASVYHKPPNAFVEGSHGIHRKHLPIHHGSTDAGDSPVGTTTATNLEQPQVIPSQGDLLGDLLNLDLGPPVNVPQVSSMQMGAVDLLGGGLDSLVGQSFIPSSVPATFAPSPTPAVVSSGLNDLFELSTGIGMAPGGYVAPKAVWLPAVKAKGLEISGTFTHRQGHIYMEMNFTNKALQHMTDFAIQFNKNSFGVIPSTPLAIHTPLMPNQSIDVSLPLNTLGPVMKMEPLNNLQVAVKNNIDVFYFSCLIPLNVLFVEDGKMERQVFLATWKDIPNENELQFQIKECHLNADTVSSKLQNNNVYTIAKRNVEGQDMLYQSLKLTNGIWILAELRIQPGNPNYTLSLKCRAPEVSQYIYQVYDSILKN

[16] = cytosolic pH regulators acting via V-ATPase – S. cerevisiae, pHLuorin, HTS validation (AID 504600; in the data active = response above about 15%;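 also: plate controls were DMSO for no effect and reference compound for full effect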); details: V-ATPase proton transport, at 10 µM, stronger effect = higher value
[17] = tested on: anti-desmoglein-3 scFv antibody binding to human DSG3; assay: blockers of pathogenic pemphigus antibody–desmoglein-3 binding – biochemical, validation compound set, bead-based, flow cytometry, pilot screen (AID 588368;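 active = binding below the plate cutoff, the plate median minus 3 SD, with a reading above zero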;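 also: signal is the median channel fluorescence of bead-bound GFP antibody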); details: Protein G beads, DSG3-Fc, scFv-GFP binding, at 10 µM, stronger effect = lower value
[18] = Nile Red efflux blockade in pump-expressing yeast – validation compound set, multiplex, phenotypic, pilot screen (AID 588506;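 active = efflux inhibition above 0.42, the validation set average plus 4 SD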;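 also: Nile Red retained in cells so higher fluorescence means more efflux inhibition; 0 = negative control wells and 1 = enniatin B 25 µM full block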); details: S. cerevisiae pump-expressing triplex, Nile Red efflux flow cytometry; at 10 µM; stronger effect = higher value; the pumps come from Candida albicans
[19] = target: ATP-binding cassette sub-family B member 6 (Homo sapiens) (UniProt Q9NP58); assay: blockers of ABCB6-driven porphyrin uptake – K562-ABCB6 cells, flow cytometry, validation set, pilot screen (AID 588550;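 active = inhibition above the screen-wide mean plus 3 SD, about 51%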;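 also: 0% = DMSO wells and 100% = benzethonium chloride 70 µM positive control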); details: K562-ABCB6 porphyrin accumulation, 1 h, at 10 µM, stronger effect = higher value
Chain of ATP-binding cassette sub-family B member 6 (Homo sapiens) (Q9NP58 whole entry, looked up): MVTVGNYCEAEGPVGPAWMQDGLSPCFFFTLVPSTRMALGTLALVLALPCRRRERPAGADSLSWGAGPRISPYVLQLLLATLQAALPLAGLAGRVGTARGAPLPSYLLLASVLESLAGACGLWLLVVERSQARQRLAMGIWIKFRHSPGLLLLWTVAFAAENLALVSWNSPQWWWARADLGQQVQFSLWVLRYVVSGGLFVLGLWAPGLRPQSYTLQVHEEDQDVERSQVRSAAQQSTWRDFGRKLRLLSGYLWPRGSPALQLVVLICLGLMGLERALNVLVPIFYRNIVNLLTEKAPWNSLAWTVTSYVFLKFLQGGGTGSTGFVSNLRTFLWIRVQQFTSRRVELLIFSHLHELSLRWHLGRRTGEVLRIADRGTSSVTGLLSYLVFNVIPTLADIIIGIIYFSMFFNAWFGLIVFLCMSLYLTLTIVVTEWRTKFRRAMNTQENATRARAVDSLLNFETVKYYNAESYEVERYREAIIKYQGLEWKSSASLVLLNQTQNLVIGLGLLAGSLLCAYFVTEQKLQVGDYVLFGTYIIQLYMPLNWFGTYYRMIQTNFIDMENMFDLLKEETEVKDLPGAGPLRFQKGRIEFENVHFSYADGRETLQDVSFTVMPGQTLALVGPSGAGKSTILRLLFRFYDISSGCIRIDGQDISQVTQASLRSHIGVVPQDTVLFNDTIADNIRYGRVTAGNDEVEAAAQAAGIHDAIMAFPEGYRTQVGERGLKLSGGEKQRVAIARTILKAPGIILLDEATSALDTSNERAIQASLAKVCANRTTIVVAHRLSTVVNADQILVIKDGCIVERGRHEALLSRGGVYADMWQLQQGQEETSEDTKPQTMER

[20] = AML differentiation inducers, ER-HoxA9 marrow cells – cell-based, GFP/MAC1 double positive, flow cytometry, validation set, primary screen (AID 588685;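 active = differentiation response of at least 50%, scaled between solvent and reference control, from cells with both markers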;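 also: compound exposure lasts four days before antibody staining and flow analysis; 0% = DMSO wells and 100% = 5 µM fulvestrant positive control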); details: stronger effect = higher value, normalized: vehicle 0, fulvestrant 100
[21] = measured here: daughter cell gate
[22] = measured here: mother cell gate
[23] = measured here: daughter cell gate response
[24] = measured here: mother cell gate response

**Q.** For CN1CCN2c3ccccc3Cc3ccccc3C2C1 (stereo unspecified), which percent of DMSO control GFP [1] is on record?
**A.** The percent of DMSO control GFP was 90.2% (inactive).

**Q.** And the GFP response vs DMSO [2]?
**A.** The GFP response vs DMSO was 146% (active).

**Q.** What about the percent response of DMSO control [3] of the same molecule?
**A.** The percent response of DMSO control was 118% (inactive).

**Q.** What about the GFP response vs DMSO [4] of the same molecule?
**A.** The GFP response vs DMSO was 94.6% (inactive).

**Q.** What about the GFP response, % of DMSO [5] of the same molecule?
**A.** The GFP response, % of DMSO was 107% (inactive).

**Q.** And the GFP response vs DMSO [6]?
**A.** Its GFP response vs DMSO is 99.3% (inactive).

**Q.** And the GFP response vs DMSO [6, 21]?
**A.** The GFP response vs DMSO was 98.4%.

**Q.** And the GFP response vs DMSO [6, 22]?
**A.** Its GFP response vs DMSO is 100%.

**Q.** What about the GFP response relative to DMSO [7] of the same molecule?
**A.** The GFP response relative to DMSO was 95% (inactive).

**Q.** And the GFP response relative to DMSO [7, 23]?
**A.** Its GFP response relative to DMSO is 97.2%.

**Q.** And the GFP response relative to DMSO [7, 24]?
**A.** Its GFP response relative to DMSO is 97.2%.

**Q.** And the GFP response vs DMSO [8]?
**A.** The GFP response vs DMSO was 100% (inactive).

**Q.** What about the GFP response, % of DMSO [9] of the same molecule?
**A.** Its GFP response, % of DMSO is 99.1% (inactive).

**Q.** What about the GFP response, % of DMSO [9, 21] of the same molecule?
**A.** Its GFP response, % of DMSO is 94.8%.

**Q.** What about the GFP response, % of DMSO [9, 22] of the same molecule?
**A.** Its GFP response, % of DMSO is 101%.

**Q.** What about the double positive events [10] of the same molecule?
**A.** The double positive events was 61.8%.

**Q.** And the vesicle binding response [10]?
**A.** The vesicle binding response was 183% (inactive).

**Q.** And the inhibition [11]?
**A.** Its inhibition is 8.4% (inactive).

**Q.** And the superoxide response (% of plate) [12]?
**A.** The superoxide response (% of plate) was 99.6% (inactive).

**Q.** And the aptamer binding inhibition [13]?
**A.** The aptamer binding inhibition was 2% (inactive).

**Q.** And the response [14]?
**A.** Its response is 4.6% (inactive).

**Q.** And the inhibition [15]?
**A.** The inhibition was 36.1% (inactive).

**Q.** What about the response [16] of the same molecule?
**A.** Its response is -3.99% (inactive).

**Q.** And the binding (% of control) [17]?
**A.** Its binding (% of control) is 95.6% (inactive).

**Q.** What about the efflux inhibition (fraction of control) [18] of the same molecule?
**A.** The efflux inhibition (fraction of control) was -0.13 (inactive).

**Q.** What about the inhibition [19] of the same molecule?
**A.** The inhibition was 3% (inactive).

**Q.** What about the differentiation response [20] of the same molecule?
**A.** The differentiation response was -0.82% (inactive).

**Q.** What does the source list for c1cnc2c(c1)ccc1cccnc12?
**A.** percent of DMSO control GFP [1]: 98.9% (inactive); GFP response vs DMSO [2]: 107% (inactive); percent response of DMSO control [3]: 96.4% (inactive); GFP response vs DMSO [4]: 174% (active); GFP response, % of DMSO [5]: 117% (inactive); GFP response vs DMSO [6]: 101% (inactive); GFP response vs DMSO [6, 21]: 100%; GFP response vs DMSO [6, 22]: 100%; GFP response relative to DMSO [7]: 116% (inactive); GFP response relative to DMSO [7, 23]: 116%; GFP response relative to DMSO [7, 24]: 117%; GFP response vs DMSO [8]: 112% (inactive); GFP response, % of DMSO [9]: 111% (inactive); GFP response, % of DMSO [9, 21]: 117%; GFP response, % of DMSO [9, 22]: 107%; double positive events [10]: 59.5%; vesicle binding response [10]: 192% (inactive); inhibition [11]: 19.3% (inactive); superoxide response (% of plate) [12]: 77.1% (inactive); aptamer binding inhibition [13]: 8% (inactive); response [14]: -45.4% (inactive); inhibition [15]: 10.3% (inactive); response [16]: 9.34% (inactive); binding (% of control) [17]: 105% (inactive); efflux inhibition (fraction of control) [18]: -0.13 (inactive); inhibition [19]: 4% (inactive); differentiation response [20]: -0.06% (inactive)

**Q.** What does the source list for COc1ccc(C2=CC(=O)C=CC2=O)cc1?
**A.** percent of DMSO control GFP [1]: 84.7% (active); GFP response vs DMSO [2]: 105% (inactive); percent response of DMSO control [3]: 68.5% (inactive); GFP response vs DMSO [4]: 144% (inactive); GFP response, % of DMSO [5]: 91.9% (inactive); GFP response vs DMSO [6]: 109% (inactive); GFP response vs DMSO [6, 21]: 114%; GFP response vs DMSO [6, 22]: 104%; GFP response relative to DMSO [7]: 119% (inactive); GFP response relative to DMSO [7, 23]: 120%; GFP response relative to DMSO [7, 24]: 122%; GFP response vs DMSO [8]: 117% (inactive); GFP response, % of DMSO [9]: 108% (inactive); GFP response, % of DMSO [9, 21]: 111%; GFP response, % of DMSO [9, 22]: 103%; double positive events [10]: 64.5%; vesicle binding response [10]: 146% (inactive); inhibition [11]: 4.84% (inactive); superoxide response (% of plate) [12]: 80.4% (inactive); aptamer binding inhibition [13]: 1% (inactive); response [14]: 64.2% (active); inhibition [15]: 64.5% (active); response [16]: 62.2% (active); binding (% of control) [17]: 88.8% (inactive); efflux inhibition (fraction of control) [18]: -0.04 (inactive); inhibition [19]: -2% (inactive); differentiation response [20]: -0.06% (inactive)
